Assay in all cases: yeast three-hybrid, YBZ-1, SC-Leu-His + 0.5 mM 3-AT, 4 days
Common to all, as to conditions: tags: N-Gal4 AD-HA kept; label: inside an RPR1-promoter hybrid RNA with tandem MS2 sites; ssRNA

Assay [1] addresses PUM1 PUF domain R1-KRG (Homo sapiens, UniProt Q14671 828-1176, S863K;Q867G). A digest of the protocol:
(§1)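 Sequencing with Illumina followed PCR amplification of the repeat regions from transformants grown four days on SC-Leu (input) or SC-Leu-His + 0.5 mM 3-AT (selection). The transformants were strain YBZ-1 with a LexA–MS2 coat fusion and a HIS3 reporter, carrying Pumilio-1 PUF domain libraries and matching RNA elements. The interaction score is the log change in variant frequency from input to selection, computed in log2 with a pseudocount of 1 for absent variants.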

Assay [2] has as its target PUM1 PUF domain R1-QRK (Homo sapiens, UniProt Q14671 828-1176, S863Q;Q867K). A digest of the protocol: as §1
For assay [3], the target named is PUM1 PUF domain R1-RNR (Homo sapiens, UniProt Q14671 828-1176, S863R;R864N;Q867R). The gist of the method: as §1
In assay [4] the target is PUM1 PUF domain R4-ARV (Homo sapiens, UniProt Q14671 828-1176, N971A;H972R;Q975V). The gist of the method: as §1
In assay [5] the target is PUM1 PUF domain R2-LLL (Homo sapiens, UniProt Q14671 828-1176, N899L;Y900L;Q903L). The gist of the method:
as §1

In assay [6] the target is PUM1 PUF domain R3-CRS (Homo sapiens, UniProt Q14671 828-1176, Q939S). The gist of the method:
as §1

In assay [7] the target is PUM1 PUF domain R3-YPR (Homo sapiens, UniProt Q14671 828-1176, C935Y;R936P;Q939R). A digest of the protocol: as §1
For assay [8], the target named is PUM1 PUF domain R3-EWT (Homo sapiens, UniProt Q14671 828-1176, C935E;R936W;Q939T). The gist of the method: as §1
The target in assay [9] is PUM1 PUF domain R5-RNP (Homo sapiens, UniProt Q14671 828-1176, C1007R;R1008N;Q1011P). A digest of the protocol:
as §1

The target of assay [10] is PUM1 PUF domain R5-KPM (Homo sapiens, UniProt Q14671 828-1176, C1007K;R1008P;Q1011M). The gist of the method: as §1
The target in assay [11] is PUM1 PUF domain R5-NLS (Homo sapiens, UniProt Q14671 828-1176, C1007N;R1008L;Q1011S). The gist of the method: as §1
For assay [12], the target named is PUM1 PUF domain R4-DHM (Homo sapiens, UniProt Q14671 828-1176, N971D;Q975M). A digest of the protocol: as §1
The target in assay [13] is PUM1 PUF domain R3-GCF (Homo sapiens, UniProt Q14671 828-1176, C935G;R936C;Q939F). The gist of the method:
as §1

Assay [14] concerns the target PUM1 PUF domain R3-TGQ (Homo sapiens, UniProt Q14671 828-1176, C935T;R936G). A digest of the protocol: as §1
The target in assay [15] is PUM1 PUF domain R8-AWR (Homo sapiens, UniProt Q14671 828-1176, N1122A;Y1123W;Q1126R). The gist of the method: as §1
Assay [16] concerns the target PUM1 PUF domain R3-PHE (Homo sapiens, UniProt Q14671 828-1176, C935P;R936H;Q939E). A digest of the protocol: as §1
The target of assay [17] is PUM1 PUF domain R5-GQK (Homo sapiens, UniProt Q14671 828-1176, C1007G;R1008Q;Q1011K). The gist of the method: as §1
In assay [18] the target is PUM1 PUF domain R5-ELW (Homo sapiens, UniProt Q14671 828-1176, C1007E;R1008L;Q1011W). A digest of the protocol:
as §1

For assay [19], the target named is PUM1 PUF domain R5-NPE (Homo sapiens, UniProt Q14671 828-1176, C1007N;R1008P;Q1011E). The gist of the method: as §1
Assay [20] has as its target PUM1 PUF domain R7-QGR (Homo sapiens, UniProt Q14671 828-1176, S1079Q;N1080G;E1083R). A digest of the protocol: as §1

PUM1 PUF domain R3-CRS, sequence (Q14671 828-1176 Q939S): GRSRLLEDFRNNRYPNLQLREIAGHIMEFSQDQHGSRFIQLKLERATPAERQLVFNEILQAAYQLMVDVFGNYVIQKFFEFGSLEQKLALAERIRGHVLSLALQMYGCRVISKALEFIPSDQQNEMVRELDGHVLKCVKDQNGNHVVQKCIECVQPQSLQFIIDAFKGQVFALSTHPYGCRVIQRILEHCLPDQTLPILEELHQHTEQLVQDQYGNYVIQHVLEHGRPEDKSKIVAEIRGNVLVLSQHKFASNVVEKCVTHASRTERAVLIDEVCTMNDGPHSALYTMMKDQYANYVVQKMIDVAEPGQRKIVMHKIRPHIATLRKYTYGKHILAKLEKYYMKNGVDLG
PUM1 PUF domain R5-GQK, sequence (Q14671 828-1176 C1007G/R1008Q/Q1011K): as the sequence (Q14671 828-1176 Q939S) above, with S112Q, C180G, R181Q, Q184K counted along it
PUM1 PUF domain R3-EWT, sequence (Q14671 828-1176 C935E/R936W/Q939T): as the sequence (Q14671 828-1176 Q939S) above, with C108E, R109W, S112T counted along it
PUM1 PUF domain R8-AWR, sequence (Q14671 828-1176 N1122A/Y1123W/Q1126R): as the sequence (Q14671 828-1176 Q939S) above, with S112Q, N295A, Y296W, Q299R counted along it
PUM1 PUF domain R1-KRG, sequence (Q14671 828-1176 S863K/Q867G): as the sequence (Q14671 828-1176 Q939S) above, with S36K, Q40G, S112Q counted along it
PUM1 PUF domain R3-YPR, sequence (Q14671 828-1176 C935Y/R936P/Q939R): as the sequence (Q14671 828-1176 Q939S) above, with C108Y, R109P, S112R counted along it
PUM1 PUF domain R4-ARV, sequence (Q14671 828-1176 N971A/H972R/Q975V): as the sequence (Q14671 828-1176 Q939S) above, with S112Q, N144A, H145R, Q148V counted along it
PUM1 PUF domain R1-RNR, sequence (Q14671 828-1176 S863R/R864N/Q867R): as the sequence (Q14671 828-1176 Q939S) above, with S36R, R37N, Q40R, S112Q counted along it
PUM1 PUF domain R7-QGR, sequence (Q14671 828-1176 S1079Q/N1080G/E1083R): as the sequence (Q14671 828-1176 Q939S) above, with S112Q, S252Q, N253G, E256R counted along it
PUM1 PUF domain R3-TGQ, sequence (Q14671 828-1176 C935T/R936G): as the sequence (Q14671 828-1176 Q939S) above, with C108T, R109G, S112Q counted along it
PUM1 PUF domain R1-QRK, sequence (Q14671 828-1176 S863Q/Q867K): as the sequence (Q14671 828-1176 Q939S) above, with S36Q, Q40K, S112Q counted along it
PUM1 PUF domain R3-GCF, sequence (Q14671 828-1176 C935G/R936C/Q939F): as the sequence (Q14671 828-1176 Q939S) above, with C108G, R109C, S112F counted along it
PUM1 PUF domain R5-ELW, sequence (Q14671 828-1176 C1007E/R1008L/Q1011W): as the sequence (Q14671 828-1176 Q939S) above, with S112Q, C180E, R181L, Q184W counted along it
PUM1 PUF domain R5-NLS, sequence (Q14671 828-1176 C1007N/R1008L/Q1011S): as the sequence (Q14671 828-1176 Q939S) above, with S112Q, C180N, R181L, Q184S counted along it
PUM1 PUF domain R2-LLL, sequence (Q14671 828-1176 N899L/Y900L/Q903L): as the sequence (Q14671 828-1176 Q939S) above, with N72L, Y73L, Q76L, S112Q counted along it
PUM1 PUF domain R5-RNP, sequence (Q14671 828-1176 C1007R/R1008N/Q1011P): as the sequence (Q14671 828-1176 Q939S) above, with S112Q, C180R, R181N, Q184P counted along it
PUM1 PUF domain R5-NPE, sequence (Q14671 828-1176 C1007N/R1008P/Q1011E): as the sequence (Q14671 828-1176 Q939S) above, with S112Q, C180N, R181P, Q184E counted along it
PUM1 PUF domain R4-DHM, sequence (Q14671 828-1176 N971D/Q975M): as the sequence (Q14671 828-1176 Q939S) above, with S112Q, N144D, Q148M counted along it
PUM1 PUF domain R5-KPM, sequence (Q14671 828-1176 C1007K/R1008P/Q1011M): as the sequence (Q14671 828-1176 Q939S) above, with S112Q, C180K, R181P, Q184M counted along it
PUM1 PUF domain R3-PHE, sequence (Q14671 828-1176 C935P/R936H/Q939E): as the sequence (Q14671 828-1176 Q939S) above, with C108P, R109H, S112E counted along it

In the case of “GGCUAGAACUAGUGGAUCCCCCGGCGCCCGGCGGCUCGAGCCCGGGUAAGUGUAAAUCGUCUGCAUGCCGCCGGGCGCCAUGCCUGCAGGUCGACUCUAGAAAACAUG”, the binding signal in assay [1] is 2.86 log2 enrichment (interaction score); in assay [2] it was 4.66 log2 enrichment (interaction score); in assay [3] it was 4.17 log2 enrichment (interaction score).

Turning to “GGCUAGAACUAGUGGAUCCCCCGGCGCCCGGCGGCUCGAGCCCGGGUAAGUGUACAUAGUCUGCAUGCCGCCGGGCGCCAUGCCUGCAGGUCGACUCUAGAAAACAUG”, the binding signal in assay [4] was 0.8 log2 enrichment (interaction score).

On to “GGCUAGAACUAGUGGAUCCCCCGGCGCCCGGCGGCUCGAGCCCGGGUAAGUGUAAAGAGUCUGCAUGCCGCCGGGCGCCAUGCCUGCAGGUCGACUCUAGAAAACAUG”, for which the binding signal in [5] was 3.06 log2 enrichment (interaction score).

Regarding “GGCUAGAACUAGUGGAUCCCCCGGCGCCCGGCGGCUCGAGCCCGGGUAAGUGUAAGUAGUCUGCAUGCCGCCGGGCGCCAUGCCUGCAGGUCGACUCUAGAAAACAUG”, the binding signal in assay [6] was 2.6 log2 enrichment (interaction score); in assay [7] it was 3.45 log2 enrichment (interaction score); in [8], 4.76 log2 enrichment (interaction score).

Consider “GGCUAGAACUAGUGGAUCCCCCGGCGCCCGGCGGCUCGAGCCCGGGUAAGUGUAAAUUGUCUGCAUGCCGCCGGGCGCCAUGCCUGCAGGUCGACUCUAGAAAACAUG”, for which the binding signal is 1.23 log2 enrichment (interaction score) in assay [1] and 4.23 log2 enrichment (interaction score) in [3].

With “GGCUAGAACUAGUGGAUCCCCCGGCGCCCGGCGGCUCGAGCCCGGGUAAGUGUAAUUAGUCUGCAUGCCGCCGGGCGCCAUGCCUGCAGGUCGACUCUAGAAAACAUG”, the values for the binding signal in assay [6] and in assay [7] were 0.43 log2 enrichment (interaction score) and 0.67 log2 enrichment (interaction score), respectively.

In the case of “GGCUAGAACUAGUGGAUCCCCCGGCGCCCGGCGGCUCGAGCCCGGGUAAGUGUUAAUAGUCUGCAUGCCGCCGGGCGCCAUGCCUGCAGGUCGACUCUAGAAAACAUG”, the binding signal in assay [9] is 2.93 log2 enrichment (interaction score); in assay [10], 3.06 log2 enrichment (interaction score); in assay [11] it was 6.48 log2 enrichment (interaction score).

As for “GGCUAGAACUAGUGGAUCCCCCGGCGCCCGGCGGCUCGAGCCCGGGUAAGUGUAAAUAGUCUGCAUGCCGCCGGGCGCCAUGCCUGCAGGUCGACUCUAGAAAACAUG”, the binding signal was 3.28 log2 enrichment (interaction score) in [6]; 5.71 log2 enrichment (interaction score) in [12]; 3.59 log2 enrichment (interaction score) in assay [13]; 4.55 log2 enrichment (interaction score) in assay [14]; 4.49 log2 enrichment (interaction score) in [15]; 4.31 log2 enrichment (interaction score) in assay [8]. Further, the binding signal in [4] is 4.56 log2 enrichment (interaction score); in assay [16], 4.47 log2 enrichment (interaction score); in assay [17], 2.37 log2 enrichment (interaction score); in assay [18], 2.28 log2 enrichment (interaction score).

Consider “GGCUAGAACUAGUGGAUCCCCCGGCGCCCGGCGGCUCGAGCCCGGGUAAGUGUGAAUAGUCUGCAUGCCGCCGGGCGCCAUGCCUGCAGGUCGACUCUAGAAAACAUG”, for which the binding signal in assay [19] was 4.36 log2 enrichment (interaction score).

Take “GGCUAGAACUAGUGGAUCCCCCGGCGCCCGGCGGCUCGAGCCCGGGUAAGCGUAAAUAGUCUGCAUGCCGCCGGGCGCCAUGCCUGCAGGUCGACUCUAGAAAACAUG”: the binding signal in assay [15] is 4.57 log2 enrichment (interaction score).

Consider “GGCUAGAACUAGUGGAUCCCCCGGCGCCCGGCGGCUCGAGCCCGGGUAAGUGUCAAUAGUCUGCAUGCCGCCGGGCGCCAUGCCUGCAGGUCGACUCUAGAAAACAUG”, for which the binding signal in assay [17] is 2.24 log2 enrichment (interaction score).

On to “GGCUAGAACUAGUGGAUCCCCCGGCGCCCGGCGGCUCGAGCCCGGGUAAGUUUAAAUAGUCUGCAUGCCGCCGGGCGCCAUGCCUGCAGGUCGACUCUAGAAAACAUG”, for which the binding signal in [20] was 2.75 log2 enrichment (interaction score).

These data come from PMC8384837, “Expanding the binding specificity for RNA recognition by a PUF domain”.
